The source made the active and inactive calls.
Columns and labels:
[1] = binders of probe aFSTL3 on microarray, primary screen, stem cell growth factor project, biochemical, small-molecule microarray, fluorescence 635/667 (AID 1064); settings: higher = more signal;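 note: measures binding of the biotinylated anti-FSTL3 antibody to printed compounds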
[2] = binders from COS7 lysate, DM2A8 probe, primary screen, torsin A project, cell lysate, small-molecule microarray, fluorescence 635/667 (AID 1065); settings: higher = more signal, COS7 lysate expressing mutant human TOR1A
[3] = binders of probe aFGF2 on microarray, primary screen, stem cell growth factor project, biochemical, small-molecule microarray, fluorescence 635/667 (AID 1067); settings: higher = more signal;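 note: measures binding of biotinylated aFGF2 protein to printed compounds on slides; z-score merges feature fluorescence and signal-to-noise across triplicate slides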
[4] = binders of probe aFGF10 on microarray, primary screen, stem cell growth factor project, biochemical, small-molecule microarray, fluorescence 635/667 (AID 1071); settings: higher = more signal;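 note: score merges 667 nm spot intensity and signal to noise from triplicate slides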
[5] = target: Neurogenic locus notch homolog protein 2 (Homo sapiens) (UniProt Q04721); experiment: Notch2 binders on small-molecule microarrays, primary screen, biochemical, small-molecule microarray, 635 nm fluorescence, stem cell growth factors (AID 1073); settings: Notch2 binding, higher = more signal
Chain of Neurogenic locus notch homolog protein 2 (Homo sapiens) (Q04721 whole entry, looked up, canonical isoform): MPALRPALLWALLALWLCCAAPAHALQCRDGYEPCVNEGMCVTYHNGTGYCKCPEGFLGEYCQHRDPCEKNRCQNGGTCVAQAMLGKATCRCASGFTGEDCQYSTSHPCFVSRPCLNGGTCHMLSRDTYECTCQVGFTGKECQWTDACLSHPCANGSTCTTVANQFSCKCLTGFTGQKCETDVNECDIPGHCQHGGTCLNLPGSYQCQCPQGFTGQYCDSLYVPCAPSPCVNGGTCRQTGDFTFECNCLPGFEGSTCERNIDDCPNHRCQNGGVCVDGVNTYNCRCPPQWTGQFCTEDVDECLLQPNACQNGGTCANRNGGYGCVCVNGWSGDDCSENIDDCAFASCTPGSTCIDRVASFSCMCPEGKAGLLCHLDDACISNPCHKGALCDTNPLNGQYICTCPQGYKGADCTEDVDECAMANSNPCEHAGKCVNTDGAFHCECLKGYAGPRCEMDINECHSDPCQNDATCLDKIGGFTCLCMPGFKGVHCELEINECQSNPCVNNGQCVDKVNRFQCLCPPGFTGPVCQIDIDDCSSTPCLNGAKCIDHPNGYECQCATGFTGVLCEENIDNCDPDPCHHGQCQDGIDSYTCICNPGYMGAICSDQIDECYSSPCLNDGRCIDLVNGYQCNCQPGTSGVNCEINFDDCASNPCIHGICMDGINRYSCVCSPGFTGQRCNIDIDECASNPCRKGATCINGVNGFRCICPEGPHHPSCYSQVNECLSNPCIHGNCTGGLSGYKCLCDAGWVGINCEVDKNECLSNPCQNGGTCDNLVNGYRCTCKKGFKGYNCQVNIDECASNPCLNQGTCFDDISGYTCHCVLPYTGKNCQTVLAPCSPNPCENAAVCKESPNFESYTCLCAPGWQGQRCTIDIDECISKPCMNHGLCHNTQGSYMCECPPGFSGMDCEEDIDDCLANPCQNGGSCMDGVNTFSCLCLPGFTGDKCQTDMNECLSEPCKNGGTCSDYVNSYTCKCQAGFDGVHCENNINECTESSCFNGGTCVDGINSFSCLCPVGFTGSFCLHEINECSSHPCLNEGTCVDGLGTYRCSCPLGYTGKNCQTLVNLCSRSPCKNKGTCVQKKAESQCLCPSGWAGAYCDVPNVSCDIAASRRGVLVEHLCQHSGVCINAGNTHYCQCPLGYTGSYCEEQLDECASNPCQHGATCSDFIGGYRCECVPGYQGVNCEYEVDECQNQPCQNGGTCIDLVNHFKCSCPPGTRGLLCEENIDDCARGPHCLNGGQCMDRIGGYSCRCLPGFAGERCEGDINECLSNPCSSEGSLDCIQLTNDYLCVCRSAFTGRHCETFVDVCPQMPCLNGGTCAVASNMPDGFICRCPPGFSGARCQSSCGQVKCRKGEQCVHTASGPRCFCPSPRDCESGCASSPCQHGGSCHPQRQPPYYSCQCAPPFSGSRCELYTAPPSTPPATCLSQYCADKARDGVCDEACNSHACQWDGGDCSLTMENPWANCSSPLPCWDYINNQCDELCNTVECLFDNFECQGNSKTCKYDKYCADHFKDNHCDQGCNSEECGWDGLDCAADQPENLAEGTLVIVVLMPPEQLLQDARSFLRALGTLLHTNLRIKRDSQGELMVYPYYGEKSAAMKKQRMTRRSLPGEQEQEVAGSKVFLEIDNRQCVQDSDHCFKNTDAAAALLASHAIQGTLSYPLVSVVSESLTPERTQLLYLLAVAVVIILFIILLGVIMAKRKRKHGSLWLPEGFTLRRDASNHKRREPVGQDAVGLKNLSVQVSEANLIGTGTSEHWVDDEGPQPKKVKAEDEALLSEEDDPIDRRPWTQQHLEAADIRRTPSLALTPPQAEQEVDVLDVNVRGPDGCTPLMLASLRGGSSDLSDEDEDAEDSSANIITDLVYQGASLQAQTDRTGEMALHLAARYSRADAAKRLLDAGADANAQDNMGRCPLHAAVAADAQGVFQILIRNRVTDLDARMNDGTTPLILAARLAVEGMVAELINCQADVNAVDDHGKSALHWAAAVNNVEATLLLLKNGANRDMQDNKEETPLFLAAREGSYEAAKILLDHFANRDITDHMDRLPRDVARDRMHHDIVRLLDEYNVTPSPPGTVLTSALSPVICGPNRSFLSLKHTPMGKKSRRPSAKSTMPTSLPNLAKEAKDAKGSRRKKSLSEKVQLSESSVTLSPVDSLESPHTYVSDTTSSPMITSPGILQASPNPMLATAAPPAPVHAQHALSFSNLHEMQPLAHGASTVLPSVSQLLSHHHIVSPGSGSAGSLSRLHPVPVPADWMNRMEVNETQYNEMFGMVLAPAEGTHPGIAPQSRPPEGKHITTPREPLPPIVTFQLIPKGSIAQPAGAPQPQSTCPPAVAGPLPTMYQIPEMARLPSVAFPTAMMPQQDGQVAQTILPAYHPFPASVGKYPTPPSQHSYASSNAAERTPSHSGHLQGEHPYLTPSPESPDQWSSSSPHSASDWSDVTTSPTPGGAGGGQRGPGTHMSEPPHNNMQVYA

[6] = target: Pro-neuregulin-1, membrane-bound isoform (Homo sapiens) (UniProt Q02297); experiment: NRG1 binders on small-molecule microarrays, primary screen, psychiatric disease protein project, biochemical, small-molecule microarray, fluorescence 635/667 (AID 1075); settings: NRG1 binding, 635 nm fluorescence, higher = more signal;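 note: score combines 667 nm spot fluorescence with signal to noise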
Chain of Pro-neuregulin-1, membrane-bound isoform (Homo sapiens) (Q02297 whole entry, looked up, the tested form may be a part, canonical isoform): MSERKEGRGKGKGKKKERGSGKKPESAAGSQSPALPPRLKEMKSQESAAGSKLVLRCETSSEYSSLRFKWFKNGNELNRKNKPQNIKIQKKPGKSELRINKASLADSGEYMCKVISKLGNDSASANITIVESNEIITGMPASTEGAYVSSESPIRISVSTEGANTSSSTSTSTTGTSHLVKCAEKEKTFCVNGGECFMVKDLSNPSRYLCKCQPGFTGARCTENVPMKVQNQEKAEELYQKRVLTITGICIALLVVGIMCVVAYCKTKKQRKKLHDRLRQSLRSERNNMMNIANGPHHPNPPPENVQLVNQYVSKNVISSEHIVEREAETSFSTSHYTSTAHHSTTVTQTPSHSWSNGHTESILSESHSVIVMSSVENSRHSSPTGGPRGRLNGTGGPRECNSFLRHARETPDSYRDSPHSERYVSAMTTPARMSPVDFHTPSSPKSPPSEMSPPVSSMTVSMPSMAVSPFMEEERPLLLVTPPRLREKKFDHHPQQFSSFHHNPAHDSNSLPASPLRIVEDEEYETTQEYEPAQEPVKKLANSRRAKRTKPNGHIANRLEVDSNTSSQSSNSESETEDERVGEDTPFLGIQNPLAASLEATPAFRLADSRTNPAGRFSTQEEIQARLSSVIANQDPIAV

[7] = test system: Neuregulin-1 EGF-like domain; experiment: binders of neuregulin-1 EGF-like domain, primary screen, biochemical, small-molecule microarray, 635 nm fluorescence (AID 1081); settings: small-molecule microarray binding, higher = more signal;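 note: binding of the protein to compounds printed on small-molecule microarray slides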
[8] = FRG1 promoter luciferase signal modulators, primary screen, FRG1 inhibition for FSHD, cell-based, C2C12 myotubes, firefly/Renilla luciferase, luminescence (AID 1084); settings: higher = more signal, called active from +8 up or from −8 down
[9] = binders of probe aFST on microarray, primary screen, stem cell growth factor project, biochemical, small-molecule microarray, fluorescence 635/667 (AID 1086); settings: higher = more signal;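 note: score merges 667 nm fluorescence with signal-to-noise of each printed compound spot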
[10] = binders of probe aHhip on microarray, primary screen, stem cell growth factor project, biochemical, small-molecule microarray, fluorescence 635/667 (AID 1087); settings: higher = more signal;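 note: score merges spot fluorescence at 667nm with spot signal to noise ratio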
[11] = test system: PRMT1 (protein arginine N-methyltransferase 1); experiment: PRMT1 binders on small-molecule microarrays, primary screen, biochemical, small-molecule microarray, 635 nm fluorescence (AID 1088); settings: small-molecule microarray binding, higher = more signal;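 note: binding of Prmt1 protein to compounds spotted on small-molecule microarray slides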
[12] = yeast growth modulation, basal conditions, primary screen, YJM789 clinical isolate, OD600, 24 h (AID 1089);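 note: growth of clinical yeast isolate S. cerevisiae YJM 789 seeded 1000 cells per well; test concentration not given here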; settings: S. cerevisiae YJM789 growth, higher = more signal, called active from +8 up or from −8 down
[13] = fission yeast growth modulation, primary screen, strain 972, OD600, 24 h, no modulator (AID 1090);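 note: basal condition with compound alone and no growth modifier present; test concentration not given here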; settings: S. pombe 972 growth, higher = more signal, called active from +8 up or from −8 down
[14] = S. cerevisiae growth modulation with rapamycin, primary screen, strain BY4716, OD600, 96 h (AID 1091); settings: higher = more signal, called active from +8 up or from −8 down; note: test concentration not given here
[15] = target: Torsin-1A-interacting protein 2 (Homo sapiens) (UniProt Q8NFQ8); experiment: LULL1 binders on small-molecule microarray, primary screen, cell lysate, human LULL1 lysate, 635/667 nm fluorescence (AID 1092); settings: hLULL1 lysate binding, 635 nm fluorescence, higher = more signal;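 note: probe is lysate of COS7 cells overexpressing human LULL1; score merges per-feature 667 nm fluorescence with signal-to-noise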
Chain of Torsin-1A-interacting protein 2 (Homo sapiens) (Q8NFQ8 whole entry, looked up): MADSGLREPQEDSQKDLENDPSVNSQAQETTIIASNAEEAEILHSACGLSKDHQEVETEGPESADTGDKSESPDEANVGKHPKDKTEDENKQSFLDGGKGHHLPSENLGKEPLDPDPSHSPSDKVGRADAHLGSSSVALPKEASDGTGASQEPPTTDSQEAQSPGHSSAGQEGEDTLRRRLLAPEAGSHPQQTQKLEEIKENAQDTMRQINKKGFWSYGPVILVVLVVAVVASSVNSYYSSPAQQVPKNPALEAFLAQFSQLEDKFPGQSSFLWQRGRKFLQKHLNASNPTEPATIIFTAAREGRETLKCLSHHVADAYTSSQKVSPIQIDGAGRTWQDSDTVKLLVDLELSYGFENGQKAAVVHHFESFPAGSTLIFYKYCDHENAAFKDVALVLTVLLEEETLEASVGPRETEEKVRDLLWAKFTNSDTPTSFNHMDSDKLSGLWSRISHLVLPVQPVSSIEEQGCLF

[16] = E. coli growth modulation, two-sided OD650, primary screen, E. coli filamentation project, strain DRC41, 24 h (AID 1093); settings: OD650, 24 h, higher = more signal, called active from +8 up or from −8 down;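 note: MC1000 strain lacking acrAB efflux and sulA so SOS filamentation is blocked; test concentration not given here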
[17] = small-molecule microarray binders of probe aLefty2, primary screen, biochemical, biotinylated probe, 635/667 nm fluorescence (AID 1094); settings: higher = more signal;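 note: score merges spot fluorescence near 667 nm with spot signal-to-noise ratio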
[18] = test system: Noggin (protein binding on small-molecule microarray); experiment: Noggin binders on small-molecule microarray, primary screen, biochemical, 635/667 nm fluorescence (AID 1095); settings: 635 nm fluorescence, higher = more signal;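 note: score merges 667 nm feature fluorescence with signal to noise over triplicate slides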
[19] = target: Neurogenic locus notch homolog protein 3 (Homo sapiens) (UniProt Q9UM47); experiment: NOTCH3 binders on small-molecule microarray, primary screen, biochemical, 635/667 nm fluorescence (AID 1096); settings: NOTCH3 binding, 635 nm fluorescence, higher = more signal
[20] = small-molecule microarray binders of probe aEGFR, primary screen, biochemical, biotinylated probe, 635/667 nm fluorescence (AID 1097); settings: higher = more signal;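 note: probe is a biotinylated anti-EGFR antibody binding compounds printed on slides; score combines fluorescence near 667 nm and signal to noise of each spot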

SMILES	composite z-score [1]	composite z-score [2]	composite z-score [3]	composite z-score [4]	composite z-score [5]	composite z-score [6]	composite z-score [7]	z-score [8]	composite z-score [9]	composite z-score [10]	composite z-score [11]	z-score [12]	z-score [13]	z-score [14]	composite z-score [15]	z-score [16]	composite z-score [17]	composite z-score [18]	composite z-score [19]	composite z-score [20]
[N-]=[N+]=NCc1ccccc1C[C@@]1(C(=O)NCCN2CCOCC2)N=C(c2ccc(OCCCO)cc2)O[C@@H]1c1ccccc1	-0.0252	-0.539	-0.0514	0.246	0.266	1.12	1.28	-3.05 (inactive)	0.804	-0.0994	1.37	-0.941 (inactive)	-3.76 (inactive)	15.8 (active)	2.96	-0.304 (inactive)	-0.0073	0.565	0.65	-0.0128
COc1cc(CO)cc(I)c1O[C@H]1C=C(C(=O)NCCO)C[C@@H](N(CCN2CCOCC2)C(=O)C2CCCO2)[C@@H]1O (stereo not given in full)	-0.351	0.193	-0.109	0.228	1.14	-0.34	0.201	0.104 (inactive)	0.0496	-0.0383	-0.15	0.383 (inactive)	-0.455 (inactive)	0.0665 (inactive)	0.206	2.54 (inactive)	-0.172	0.34	-0.204	-0.0106
COC(=O)[C@@]1(Cc2ccc(F)cc2)[C@H]2c3cc(C(=O)N4CCCC4)n(Cc4ccc(C(F)(F)F)nc4)c3C[C@H]2CN1C(=O)c1ccccc1	0.581	-0.0219	0.16	0.0812	1.74	2.1	0.92	2 (inactive)	2.25	-0.0799	0.428	-0.368 (inactive)	1.17 (inactive)	3.82 (inactive)	2.29	-0.293 (inactive)	0.67	0.373	1.03	0.188
[N-]=[N+]=Nc1ccccc1C[C@]1(C(=O)N2CCCCC2)N=C(c2ccc(OCCCO)cc2)O[C@H]1c1ccccc1	0.484	0.593	-0.0332	1.21	1.36	0.733	1.08	-3.1 (inactive)	0.933	0.154	1.33	-0.44 (inactive)	-9.22 (active)	0.926 (inactive)	2.74	1 (inactive)	0.131	0.595	1.1	0.279
O=C1OC[C@@H](c2ccccc2)n2cc(/C=C/c3ccccc3)cc21	0.0087	-0.382	-0.178	-0.162	-0.924	0.895	0.132	-0.144 (inactive)	-0.503	-0.306	-0.329	-0.154 (inactive)	-2.68 (inactive)	0.614 (inactive)	-0.0278	1.45 (inactive)	-0.0042	-0.364	-0.0623	-0.108
COCCCNC(=O)[C@@]1(CCC(=O)OC(C)(C)C)N=C(c2ccc(OCCCO)cc2)O[C@H]1c1ccccc1	0.593	0.737	0.0584	0.186	1.23	1.64	1.3	-1.79 (inactive)	1.16	0.0424	1.53	0.241 (inactive)	-0.629 (inactive)	0.0716 (inactive)	3.51	1.25 (inactive)	0.0296	1.56	0.275	0.0682
O=C1O[C@H](c2ccccc2)[C@H](c2ccccc2)N2[C@H]1[C@@H](C(=O)Nc1nc3ccccc3s1)[C@]1(C(=O)Nc3ccccc31)[C@H]2c1ccccc1OCCO	-0.249	-0.0611	0.0084	0.12	1.15	1.42	1.02	1.62 (inactive)	-0.0275	-0.0994	1.5	1.91 (inactive)	2.2 (inactive)	3.94 (inactive)	3.09	0.732 (inactive)	0.229	0.712	0.595	-0.0828
C=CCNC(=O)[C@@H]1[C@H]2C(=O)O[C@H](c3ccccc3)[C@H](c3ccccc3)N2[C@H](c2ccc(OCCO)cc2)[C@@]12C(=O)Nc1ccc(C#CCNC(N)=O)cc12	0.18	-0.262	-0.22	0.169	-1.01	0.43	0.184	0.243 (inactive)	0.675	-0.191	0.872	0.696 (inactive)	-0.279 (inactive)	1.92 (inactive)	1.8	0.0528 (inactive)	-0.0368	0.216	0.266	-0.182
C[C@]12C(=O)N(CCO)[C@@H]3C(=O)N(c4ccc(Cl)cc4)CC=CC31O[C@@H]1/C=C\CCCOC(=O)C12 (stereo not given in full)	0.721	-0.581	-0.0985	-0.986	-0.759	1.12	0.0495	0.868 (inactive)	-0.599	-0.132	-0.0919	-0.174 (inactive)	-0.13 (inactive)	0.169 (inactive)	-0.236	0.125 (inactive)	0.034	-0.464	0.0111	-0.216

Reference: PubChem BioAssay
